# Screening data deposited in PubChem by National Center for Advancing Translational Sciences (NCATS).
# This is a sample that favours compounds with a hit; in the whole collection about 17% have one here.
# ClpP mod: qHTS Assay for Activators of ClpP | purified B. subtilis ClpP, FRET peptide cleavage, 20 min | 340,000 compounds, 1.9% hits | ATP-dependent Clp protease proteolytic subunit (Bacillus subtilis (strain 168)), P80244 | Potency, µM (highest dose often 57.5 µM), inactives show top-dose activity change, negative = active; active = well fitted falling curve with a large enough effect; inconclusive = small, poorly fitted or top-dose-only effect; inactive = no such curve, though single readings can be large or run the other way; note: the source files actives as falling curves though it sought activators and does not explain the sign; nearly all actives have a fitted effect of over 65% in size
# Target sequence (P80244 whole entry, looked up): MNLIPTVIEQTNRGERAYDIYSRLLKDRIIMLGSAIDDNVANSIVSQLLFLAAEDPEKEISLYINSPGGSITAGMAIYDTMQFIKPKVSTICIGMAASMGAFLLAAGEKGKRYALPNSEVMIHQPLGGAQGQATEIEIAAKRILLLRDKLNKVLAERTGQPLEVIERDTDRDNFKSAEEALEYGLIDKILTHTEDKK
#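 ClpP 10 microg/mL final, pH 8 Tris/KCl buffer with BSA, glycerol, Tween-20; compound pinned in; FRET-FV substrate; RT 20 min; Ex320/Em430; ΔFRET vs ADEP 5.8 microM, DMSO, no enzyme.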
# TDP1 inh: blocks human tyrosyl-DNA phosphodiesterase 1. Q9NUW8. AID 485290. 350,000 compounds, 0.28% hits. Potency, µM (doses to about 130 µM), inactives show at the highest dose activity change, negative = inhibition, usual class: inhibitors. recombinant TDP1, AlphaScreen DNA substrate cleavage; note: % is set by controls: 0 for no effect and ±100 for the full control effect; nearly all actives have a fitted effect of over 40% in size
#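 Recombinant human Tdp1 (E. coli-expressed, 1 nM final) preincubated with compounds 15 min at room temperature, then 5'-biotin/3'-phosphotyrosine-FITC DNA substrate (15 nM final) added for 5 min. AlphaScreen beads (10 ug/ml final) added 10 min; cleavage lowers signal.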
# TDP1 cell noCPT: qHTS for Inhibitors of human tyrosyl-DNA phosphodiesterase 1 (TDP1): qHTS in cells in absence of CPT. DT40 Tdp1-/- hTDP1 cells, no CPT, ATP luminescence, 48 h. Potency, µM (series often up to 46.2 µM), without a hit: top-dose activity change, negative = growth inhibition, hits mostly inhibitors. 420,000 compounds, 15% hits. AID 686978, 2013; note: % is set by controls: 0 for no effect and ±100 for the full control effect; nearly all actives have a fitted effect of over 55% in size
#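 Readout: luminescence from CellTiter-Glo after 30 min in the dark at RT. Cells: DT40 Tdp1-/- with stable hTDP1, 400/well. Exposure: compounds alone, ≥48 hr, 37 °C.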
# DT40 TDP1 CPT: growth inhibition of DT40 Tdp1-/-;hTDP1 cells with camptothecin (screen for TDP1 inhibitors); chicken DT40 Tdp1-/-;hTDP1 cells + 20 nM CPT, ATP luminescence, 48 h; Potency, µM (titrated, usually from 46.2 µM), for the others: at the top dose activity change, negative = growth inhibition, usual class: inhibitors; 420,000 compounds, 12% hits; AID 686979; note: % is set by controls: 0 for no effect and ±100 for the full control effect; nearly all actives have a fitted effect of over 55% in size
#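 Cell growth measured by CellTiter-Glo luminescence after a minimum 48 h, 37 C compound exposure with 20 nM CPT in Tdp1-knockout DT40 cells stably expressing hTDP1, seeded 400/well; qHTS titration format.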
# The depositor's hits bear a star; ? = inconclusive; . = no result shown; [ ] = remark or other dose. Unless noted, calls come from the whole dose curve; as a rule, active = well fitted curve in the direction sought with a large enough effect; inconclusive = small, poorly fitted or top-dose-only effect, or another doubt; inactive = no such curve, though single readings can be large; an effect the other way counts as inactive or inconclusive. Potency is the fitted concentration of half-maximal effect.
SMILES,ClpP mod,TDP1 inh,TDP1 cell noCPT,DT40 TDP1 CPT
COc1ccc(NC(=O)CC2C(=O)N(c3ccc(C)cc3)C(=O)N2C2CCCC2)cc1 (centres undefined),-3%,6%,-30%,?
CCC1=[N+](CC(=O)c2ccc(C)cc2)CCn2c(C)ccc21,?,5%,2.1µM*,2.9µM*
O=C1CN(C(=O)NCC(=O)N[C@@H](C(=O)O)c2ccccc2)c2ccccc2N1,-2%,3%,2%,7%
N=c1n(CC(=O)c2ccc([N+](=O)[O-])cc2)c2ccccc2n1Cc1ccccc1,0%,1%,5.8µM*,7.3µM*
O=C1C(=O)N(C2CCCC2)C(=O)N1Cc1c(F)cccc1Cl,.,3%,4%,1%
C[C@H]1[C@H](c2ccccc2)C[C@@H](C(=O)O)C1(C)C,0%,0%,2%,0%
CCC(C)NC(=O)CN(c1cc(Cl)ccc1OC)S(C)(=O)=O (centres undefined),0%,-3%,8%,-24%
Cc1ccc(NC(=O)c2noc3c2CCc2ccccc2-3)cc1,65%,8%,-14%,-9%
Cc1c(NC(=O)Nc2ccc(Br)cc2F)sc2nc3n(c(=O)c12)CCC(C)CC3 (centres undefined),-2%,2%,?,3.7µM*
O=C(Nc1ccc(N2CCCC2)cc1)c1ccc(Br)o1,1%,4%,?,?
CCN1/C(=C/c2sc(-c3ccccc3C)c[n+]2C)Sc2ccccc21,0%,6%,0.21µM*,0.26µM*
CCOC(=O)C1(Cc2cccc(Cl)c2)CCCN(C(=O)c2cnn(CC)c2)C1 (centres undefined),32µM*,6%,-20%,-17%
C[C@@H]1CC(=O)NN=C1c1ccc(NN=C(C#N)C#N)cc1,.,.,9.4µM*,11µM*
COC(=O)[C@@]1(Cc2ccccc2)[C@H]2c3cc(C(=O)N(C)C)n(Cc4ccc(OC)c(OC)c4)c3C[C@H]2CN1C(=O)c1ccccc1,.,21%,.,.
C/C=C(/CCC1NCCc2c1[nH]c1ccccc21)[Si](C)(C)C (centres undefined),-5%,.,2.9µM*,3.3µM*
C=C(C)Cn1c(N2CCN(c3ccc(OC)cc3)CC2)nc2c1c(=O)n(C)c(=O)n2C,-8%,8%,13µM*,16µM*
C[C@@H](c1ccccc1)N1C[C@H](COCc2ccccc2)Oc2cc(N3CCC[C@H]3C(N)=O)ccc2S1(=O)=O,-7%,.,?,?
CCC(Cn1nnc2ccccc2c1=O)NC(=O)Nc1ccccc1Cl (centres undefined),1%,2%,?,-17%
CC1=NN(Cc2ccccc2)C(=O)C1C(c1ccc(Cl)cc1)C(C#N)C#N (centres undefined),?,11%,10µM*,10µM*
CCN1CCN(S(=O)(=O)c2ccc(Cl)c(C(=O)Nc3nnc(CC(C)C)s3)c2)CC1,-1%,3%,?,23µM*
O=C(c1ccc(COc2ccc(Cl)cc2Cl)o1)N1CCCC1,-2%,3%,18µM*,-30%
Cc1ccc(C2=CC(=O)C[C@H](c3ccc(F)cc3)C2)cc1,-2%,-11%,?,?
Cc1sc2cc3c(c(C(=O)c4ccccc4)[n+]2c1C)-c1cccc2cccc-3c12,1%,3%,1.3µM*,1µM*
Cn1cc(S(=O)(=O)c2ccccc2)c(=O)c2cc(Cl)ccc21,-2%,0%,?,16µM*
Cc1ccc(CNC(=O)CCc2cn(Cc3ccc(C)cc3)c3ccccc23)cc1,-9%,5%,-25%,-25%
SMILES,ClpP mod,TDP1 inh,TDP1 cell noCPT,DT40 TDP1 CPT
Cc1cccc(-c2cc(C(=O)N3CCCc4ccccc43)c3ccccc3n2)c1,-1%,3%,?,23µM*
CCCSc1nc2cc(C)c(C)cc2n1CC(C)O (centres undefined),.,5%,-5%,-3%
CCCC(=O)NC(c1cccs1)c1cc(Cl)c2cccnc2c1O (centres undefined),-3%,10%,2.9µM*,5.2µM*
CCc1ccc(OCC(O)CN2CCC(CN3C(=O)c4cccc5cccc(c45)C3=O)CC2)cc1 (centres undefined),-8%,5%,21µM*,15µM*
CSc1ccc(CCNC(=O)c2c(C)nn(-c3ccc(F)cc3)c2-n2cccc2)cc1,-1%,6%,.,.
CCCn1c(=N)n(CC(=O)c2ccco2)c2ccccc21,-4%,2%,-19%,-24%
Cc1ccc(S(=O)(=O)N2[C@@H](c3ccc(Cl)cc3)C(C(=O)OC(C)(C)C)=CC[C@H]2c2ccc(Cl)c(Cl)c2)cc1,0%,.,15µM*,?
CCN(CC)C(=O)Cn1c(=O)n(CCCCCC(=O)NCc2ccccc2Cl)c(=O)c2sccc21,-3%,2%,-10%,-19%
O=C(C[n+]1ccc(-c2cc(C(=O)Nc3cccc(C(F)(F)F)c3)c3ccccc3n2)cc1)c1cccc([N+](=O)[O-])c1,.,3%,23µM*,?
CCn1c(SCC(=O)NNC(=O)c2ccc(C)cc2)nnc1-c1ccncc1,-1%,.,21µM*,-26%
O=C(O)CC/C=C\CC[C@H]1[C@@H](N2CCCCC2)[C@@H](O)C[C@@H]1OCc1ccc(-c2ccccc2)cc1,.,10%[56.1 µM],-2%,-1%
O=S(=O)(Nc1ccc(-c2ccc(N3CCCCCC3)nn2)cc1)c1cccc(C(F)(F)F)c1,-13%,4%,?,15µM*
O=C(NCc1ccccc1CN1CCCC1)c1cccc(S(=O)(=O)N2CCCC2)c1,-2%,1%,-14%,-6%
O=C(NC1CCCCC1)N(CCN1CCOCC1)Cc1cc2cc3c(cc2[nH]c1=O)OCCO3,35µM*,4%,?,13µM*
Cc1ccc(S(=O)(=O)NCC23C=CC(O2)C2C(=O)N(c4ccccc4)C(=O)C23)cc1 (centres undefined),-17%,9%,?,?
O=C(COC(=O)c1cnccn1)Nc1cc(S(=O)(=O)N2CCOCC2)ccc1Cl,-2%,1%,-3%,6%
C=CCc1cccc(CNc2cnc3ccccc3c2)c1O,4%,.,10µM*,6.5µM*
CCOc1ccccc1C(=O)NC(C)c1ccc(-n2ccnc2)cc1 (centres undefined),2%,2%,-30%,?
CCc1ccc(NC(=O)C(CC)n2nnc(C(=O)OC)c2C(=O)OC)cc1 (centres undefined),-1%,2%,-17%,-1%
Fc1ccccc1N1CCN(c2c3c(nc4nncn24)CCC3)CC1,-2%,2%,21µM*,?
CCCN1CNc2c(c(=O)[nH]c(=S)n2CCc2cccc(Cl)c2)C1,-1%,-1%,?,?
CCc1ccc(/C=C/C(=O)c2cc(Br)ccc(=O)c2O)cc1,-2%,-5%,5.2µM*,3.3µM*
